Drawing on PubChem BioAssay AID1566 (Sanford-Burnham Center for Chemical Genomics, 2009), this text covers inhibition for 62 compounds.

Among all 290,000 compounds or so, about 1,800 (0.62%) were called active. Only a selection was taken, and actives are over-represented in it overall. Unmarked numbers belong to inactive results. Cut-off read from the data, not from the text of the source: active = inhibition above about 50%; inactive = the rest.

The assay can be described thus: inhibition of NOD2-driven NF-kB reporter – cell-based, luminescence, uHTS, HEK293 (AID 1566). The following applies: HEK293 NOD2/NF-kB luciferase reporter, at 4 µM, stronger effect = higher value.
`Cc1ccc2oc(/N=C(\N)NC(=O)C3CC3)nc2c1`: the inhibition was 5.6%.

As to `CCc1c(C)sc(NC(=O)c2cc(-c3ccc(OC)c(OC)c3)on2)c1C#N`, the inhibition was 11.3%. As for `O=C1/C(=C\c2cccc(O)c2O)SC(=S)N1Cc1ccccc1`, the figure is 7.8%; as for `Cc1ccc(C)c(S(=O)(=O)NCc2ccncc2)c1`, 22.5%; as for `CC(C)N=c1scc(-c2cccs2)n1/N=C/c1ccc(O)c(O)c1O`, -1.3%. To `OCCCCCNc1ncnc2ccccc12` belongs 40.1%; to `CCOc1ccccc1NC(=O)CNC(=O)CNC(=O)Cc1ccccc1`, -3.4%; to `Cc1sc2ncnc(NCCc3ccc(S(N)(=O)=O)cc3)c2c1C`, 55.7% (active). As for `O=C(CN1C(=O)c2ccccc2S1(=O)=O)c1ccc(O)c(O)c1`, the figure is 42.4%; as for `Nc1nonc1C(=O)N/N=C/c1ccc(-c2cccc([N+](=O)[O-])c2)o1`, 19.7%.

Regarding `CCCCc1c(C)c(C#N)c2nc3ccccc3n2c1Cl`, the inhibition was -34.2%. Consider `CCn1cc([N+](=O)[O-])c(C(=O)Nc2nc(-c3ccc(C)c(C)c3)c(C)s2)n1`, for which the inhibition was 13%.

Regarding `C=CCc1cccc(/C=N/NC(=O)C[n+]2ccccc2)c1O`, the inhibition is 53.2% (active).

For `Cc1ccc(OCC(=O)NCCCNC(=O)c2ccc(C)nc2)cc1`, the inhibition was 7.3%. As for `Cc1nn(-c2ccccc2Cl)c(Cl)c1/C=N/Nc1nc2ccccc2s1`, the figure is 78.1% (active); as for `O=S(=O)(c1ccc(NCc2ccc(F)cc2)nc1)N1CCCC1`, 12.4%; as for `CC(C(=O)Nc1cc([N+](=O)[O-])ccc1Cl)N1CCN(c2ccc(O)cc2)CC1` (configuration not stated), 1.4%. Regarding `O=C(Nc1ccc(N2CCCCC2)cc1)c1cccnc1Cl`, the inhibition is -2.2%. To `O=C(NCCN1CCOCC1)c1ccc(Cl)c(Cl)c1` belongs -11.3%; to `COc1ccc(O)c(-c2[nH]ncc2C(=O)c2ccccc2C)c1`, 5.8%; to `Cc1nn(C(=O)CCCn2cc([N+](=O)[O-])cn2)c(C)c1Cl`, 16.7%. As for `CCN(CC)c1nc2c(c(=O)[nH]c(=O)n2C)n1Cc1ccccc1Cl`, the figure is 5.7%. As for `CCOc1cc2c3c(c1)C(C)CC(C)(C)N3C(=O)C2=O` (configuration not stated), the figure is 10%; as for `CCOC(=O)Cc1ccc(NC(=O)c2ccc(C(C)(C)C)cc2)cc1`, 61.9% (active); as for `C/C(=N\NC(=O)c1ccc(COc2ccccc2)cc1)c1ccncc1`, -1.5%. Take `CC(=O)Oc1cccc(N2C(=O)C3CC=CCC3C2=O)c1` (configuration not stated): the inhibition is 2.7%. To `O=c1oc2ccccc2cc1-c1cn(-c2ccccc2)c(=S)[nH]1` belongs 80.6% (active); to `O=C(O)COc1ccccc1/C=N/NC(=O)CSc1nc2ccccc2s1`, -0.7%; to `CN(Cc1cn[nH]c1-c1ccc2c(c1)OCO2)C1CCOCC1`, 10.5%.

As for `Cc1ccc(C(=O)O/N=C(\N)c2ccccn2)cc1`, the inhibition is -94.8%.

On to `CC(C)CNC(=O)COC(=O)c1c2c(nc3ccccc13)CCC2`, for which the inhibition is 6.3%. Take `O=C(Nc1cccc(-n2cccn2)c1)C1CCCN(Cc2ccc(C#CCCO)cc2)C1` (configuration not stated): the inhibition was -17.7%. As for `O=C(CCl)Nc1cccc(Oc2cnccn2)c1`, the figure is -47.8%; as for `O=C(CCSCc1cccc(Cl)c1)NCCC1=CCCCC1`, 12.1%; as for `CCO[C@@H]1OC(C(=O)NCc2ccccc2)=C[C@H](c2ccc(Br)cc2)[C@H]1CCCO`, -1.4%. As to `O=C(c1ccc(N2CCN(C(=O)c3ccc(F)cc3F)CC2)cc1)c1cccc(F)c1`, the inhibition was 10.3%. To `CC1Cc2ccccc2N1S(=O)(=O)c1cccc(C(=O)OCC(=O)NC2CCS(=O)(=O)C2)c1` (configuration not stated) belongs -8.8%; to `O=S(=O)(Nc1nc2ccccc2nc1Nc1cccc(S(=O)(=O)N2CCCCC2)c1)c1ccccc1`, 55.5% (active). To `CCN(CC)S(=O)(=O)c1ccc(C)c(NC(=O)/C=C/c2cccs2)c1` belongs -13.1%; to `O=C(CN1C(=O)NC2(CCCC2)C1=O)Nc1ccccc1C(F)(F)F`, 18.6%.

In the case of `CCCNC(=O)CCCN1C(=O)c2ccccc2Sc2ncccc21`, the inhibition was 7.1%. To `COCCn1c(C)cc(C2=NNC(=NC(C)(C)C)SC2)c1C` belongs 4.6%; to `O=C(Nc1cccc(S(=O)(=O)Nc2ccc(Cl)cc2)c1)c1ccc2c(c1)OCCO2`, 55.7% (active). With `CC(C)(C)c1ccc(C(=O)OC/C(O)=C(\C#N)c2nc3ccccc3s2)cc1`, the inhibition was 30.1%. Regarding `Cn1c(=O)oc2cc(S(=O)(=O)N3CCC(C(=O)N4CC=C(c5ccccc5)CC4)CC3)ccc21`, the inhibition is 7.5%.

As to `CC(O)c1cccc(NC(=O)CCC(=O)O)c1` (configuration not stated), the inhibition was 0.6%. To `CC1(C)CC(N2CCCCC2)=CC(=[N+]2CCCCC2)C1` belongs 44.9%; to `CNc1nc2cc([N+](=O)[O-])c([N+](=O)[O-])cc2nc1NC`, 18.9%; to `CSc1nc(N)c2c(C)c(C)sc2n1`, -1.2%. As for `CCOCCCNC(=O)C(NC(=O)CNC(C)=O)c1ccc(C)cc1` (configuration not stated), the figure is 3.7%; as for `CC(C)(C)c1cc(-c2n[nH]c(=S)n2-c2ccc(Cl)cc2)n[nH]1`, 6.2%. As for `COc1cc(NS(=O)(=O)c2ccc(N/C=C(\C=O)c3nc4ccccc4o3)cc2)nc(OC)n1`, the figure is 11%. In the case of `COc1ccc(-n2c(C)cc(C(=O)COc3ccc(C)nc3[N+](=O)[O-])c2C)cc1`, the inhibition is -5.4%. For the compound `CCCCCCCCCc1nc2sc3c(c2c(=O)n1NC(=O)c1ccccc1[N+](=O)[O-])CC(C)(C)OC3`, the inhibition is 12.2%. As for `Cc1sc(NC(=O)c2cccc([N+](=O)[O-])c2)c(C(N)=O)c1-c1ccc(C(C)(C)C)cc1`, the inhibition was 7.8%.

Regarding `COc1cc(NC(=O)C2CCCCC2)c2ncccc2c1`, the inhibition was 7.2%. As for `COc1ccc(COC(=O)C2=C(C)NC(=O)NC2c2ccc(O)cc2)cc1` (configuration not stated), the figure is 5.6%; as for `Cc1ccc2nc(NC(=O)c3ccccn3)sc2c1`, 76.3% (active).

On to `CCc1ccc(NC(=O)CN(C)S(=O)(=O)c2ccc3[nH]c(=O)oc3c2)cc1`, for which the inhibition is 9.7%.

Consider `COc1cc2ncnc(NCc3ccccc3)c2cc1OC`, for which the inhibition was -17.4%. To `Cc1cc([N+](=O)[O-])ccc1NC(=O)C(C)N1CCN(c2ccccn2)CC1` (configuration not stated) belongs 12%; to `Cc1ccc(C(=O)NC(=S)Nc2ccc(N3CCOCC3)cc2)cc1C`, 50.7% (active).
